# Pf Dd2 inh: Plasmodium falciparum Dd2 growth inhibition. P. falciparum Dd2 growth, SYBR Green, 72 h. Potency, µM (titrated, usually from 28.9 µM), actives largely listed as inhibitors. actives 4.3% (n = 120,000); active = well fitted inhibition curve with a large enough effect; note: nearly all actives have a fitted effect of over 65% in size
#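 Readout: SYBR Green fluorescence, 485 nm excitation, 535 nm emission, after ~16 h lysis at 37C. Before that, Dd2-infected red cells (2.5% hematocrit) grew 72 h with compound, 29 uM top final concentration.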
# Hits are given with their value; – = inactive; [ ] = another dose, or the depositor's remark. This is one part of a sample in which hits are shown more often than they occur.
SMILES,Pf Dd2 inh
CNC(=O)[C@@H]1CN(C(=O)c2cncn2C)C[C@H]1COC,–
COc1ccc(S(=O)(=O)N[C@H]2C[C@@H](c3nc(-c4ccc(C)cc4)no3)N(C)C2)cc1,–
Cn1nc(C2CCN(C(=O)c3cc(F)ccc3F)CC2)c2c1CCOC2,–[5.79 µM]
CCOC(=O)C1(Cc2ccccc2Cl)CCN(Cc2cccc3c2OCO3)CC1,8.9µM
CCCN(CCC)C(=O)C1COC2(CCC(C)CC2)N1C(=O)c1ccccc1F (stereo not given),–
O=C1NCc2ccccc2CC12CCN(Cc1ccc(Cl)s1)C2 (stereo not given),–
Cc1ccc(Cn2ccn3nc4c(c3c2=O)CCCC4)cc1,–
O=C(CC1N=C2c3ccccc3N=C(SCC(=O)Nc3ccccc3F)N2C1=O)NCc1cccs1 (stereo not given),3.98µM
Cc1ccc(CN2C(=O)[C@@H]3C[C@@H](O)CN3C3(CN(Cc4ccc(C#N)cc4)C3)C2=O)o1,–
O=c1oc2c(CN3CCN(CCO)CC3)c(O)ccc2cc1-c1ccccc1,–
O=C(c1ccccn1)C1CCCN(C(=O)c2cnc(-c3cccnc3)nc2)C1 (stereo not given),–
O=C(CCNc1c(-c2cccc(F)c2)nc2cnccn12)NCc1ccc(Cl)cc1,–
Cc1cc(C(=O)N2CCC3(COc4ncccc4S(=O)(=O)N3)C2)no1 (stereo not given),–
Cc1ccc(C)c(N2CCN(C(=O)c3ccc4c(c3)N(Cc3ccc(F)cc3)C(=O)c3ccccc3S4=O)CC2)c1 (stereo not given),–
O=C1CO[C@H]2CCN(CCCc3ccccc3)CC[C@@H]2N1Cc1ccccc1,4µM
O=C(NC1CCCCC1)c1ccc2c(c1)sc1nc(-c3ccc(F)cc3)cn12,–
Cc1ncc(CO)c2c1Oc1nc(-c3ccccc3Cl)nc(SCc3ccccc3F)c1C2,4.47µM
Cc1ccc(C)c(N2CCN(C(=O)CCC(=O)Nc3ccc4nc(N5CCCCC5)cc(C)c4c3)CC2)c1,–
COc1ccc(NCc2cc3cc4c(cc3n(CC(=O)Nc3cc(C)cc(C)c3)c2=O)OCO4)cc1,–
O=C1NC2(CCCN(Cc3cccc4ccccc34)C2)Oc2ccccc21 (stereo not given),–
COc1ccc(-c2nc3c(c(=O)[nH]2)CCN(C(=O)Nc2ccc4c(c2)CCC4)C3)cc1,–
CCOc1ccc(C(=O)N2CCC[C@H]2c2nc(-c3ccccc3)no2)cc1,–
Cc1cccc(C(=O)N2CCCCCCNC(=O)[C@@H]3C[C@@H](c4nc(-c5cccnc5)no4)C[C@@H]32)c1,–
COC(=O)C1CCN(C(=O)CC[C@H]2CNC(=O)[C@@H]3[C@@H](CCN3Cc3ccc(OC)cc3)N2C)CC1,–
Cc1cccc(NC(=O)N2CC=C(c3c[nH]c4ccccc34)CC2)c1C,3.2µM
SMILES,Pf Dd2 inh
O=[S+]1([O-])NC2(CCN(Cc3ccsc3)CC2)COc2ccccc21,–
Cn1nccc1C(=O)N1CC(c2ncc3c(-c4ccc(F)cc4)nccn23)C1,–
Clc1ccc(CNC2(Cc3cc(COc4ccccc4)on3)COC2)cc1,–
Cc1ccc(-c2cn[nH]c2C2CCCN(Cc3cn(CCO)nc3C)C2)cc1 (stereo not given),–
CCc1ccc(NC(=O)c2ccc(F)c(S(=O)(=O)N3CCc4ccccc4C3)c2)cc1,–
CCc1noc(-c2cn(C3CCCN(C(=O)c4ccc(OC(F)(F)F)cc4)C3)nn2)n1 (stereo not given),–
CCn1ccc2oc(C)c(C(=O)N3CCN(c4ccccc4Cl)CC3)c2c1=O,–
CCO[C@H]1CN(Cc2ccc(OC)c(OCc3cccc(F)c3)c2)C[C@@H]1O,13µM
COC(=O)c1ccc2nc(CO[C@H]3CN(Cc4ccc5ccccc5n4)C[C@H]3F)[nH]c2c1,8.9µM
c1coc(-c2ccnc3nc(C4CCC4)nn23)c1,–
O=C(NCC1CCCN(C(=O)c2cn[nH]c2-n2cnnn2)C1)c1cccs1 (stereo not given),–
CCC(C)NC(=O)C(NC(=O)c1ccc(C)cc1)C1CCN(C(=O)c2ccc(F)cc2)CC1 (stereo not given),–
CC(C)(C)OC(=O)N1CCC(c2c(C(=O)NCc3ccc(F)cc3)cnn2-c2ccc(F)cc2)CC1,–
Cc1cccc(CCNC(=O)C2CCCN(S(=O)(=O)c3ccc4c(c3)oc(=O)n4C)C2)c1 (stereo not given),–
CC(=O)N1CCC(Oc2ccc(Cl)cc2C(=O)NCCCN2CCCC2=O)CC1,–
CNC(=O)[C@@H]1CN(C(=O)c2cc3ccccc3[nH]2)C[C@H]1c1nc(C)no1,–
COc1ccc(-c2cc(-c3cccnc3)c3cncn3c2)cc1OC,10µM
CN1C(=O)C(c2ccccc2)CC12CCN(C(=O)c1ccc(F)cc1F)CC2 (stereo not given),–
COc1ccc(N2CCN(C(=O)CN3CC4CC(C3)[C@H]3CCCC(=O)N3C4)CC2)cc1 (stereo not given in full),–
CCCCc1ccc(NC(=O)Cn2ccn3nc(-c4ccccc4)c(CO)c3c2=O)cc1,–
C[C@H]1CCCN1C(=O)c1nnc(COc2ccc(C#N)cc2)n1-c1ccccc1,–
CN(C)CCNC(=O)Cc1c[nH]c2ncc(-c3ccccc3)cc12,–
COc1cccc(CNC(=O)Cn2c(=O)oc3cc(S(=O)(=O)N4CCC(C)CC4)ccc32)c1,–
CN1c2cc(C(=O)NCc3ccccc3Br)ccc2C(=O)N2CCCC21 (stereo not given),–
CCOC(=O)c1ccc(N2CC3=C(C2=O)C(c2ccc(OC)cc2)NC(=O)N3C)cc1 (stereo not given),–
SMILES,Pf Dd2 inh
CCN1C(=O)C2(CCN(S(=O)(=O)c3ccc(Cl)c(C)c3)CC2)c2ccccc21,–
Cc1c(Cl)cccc1Nc1nn2c(=O)c3ccc(C(=O)NCCC4=CCCCC4)cc3nc2s1,4µM
Cc1cccc(-c2ocnc2C(=O)N2CC[C@H](CO)[C@H](NC(=O)C3CC3)C2)c1,–
O=C(c1ccccc1Cl)N1CCN(CCc2ccccn2)CC1,3.5µM
COc1ccc(N2CCN(C(=O)c3cn(C4CCCCC4)c(=O)c4c3c3ccccc3n4C)CC2)cc1,5µM
CCN1C(=O)c2ccccc2S(=O)c2ccc(C(=O)N3CCN(c4cc(Cl)ccc4C)CC3)cc21 (stereo not given),8.9µM
COc1ccc(Cc2nc3ccc(C(=O)NCCN4CCOCC4)cc3o2)cc1,–
CCc1ccccc1NC(=O)CSc1nc2n[nH]c(C)c2c(=N)n1-c1cccc(C)c1,–
COc1ccc(S(=O)(=O)NCC(c2ccc(N(C)C)cc2)N2CCOCC2)cc1 (stereo not given),–
CCc1ccc(-c2nc(CSCC(=O)N3CCN(c4ccc(F)cc4)CC3)c(C)o2)cc1,–
COc1cc(F)ccc1-c1cc2c(nc1-c1ccccc1)nc(C(=O)NCCN(C)C)n2C,2.5µM
CCOc1ccc(CNC(=O)CCc2cn(CC)c3ccccc23)cc1,–
Cc1ccc(C(=O)N2CCC(n3cc(-c4nc(C)no4)nn3)C2)cc1 (stereo not given),–
Cc1ccccc1OCC(=O)Nc1cccn2nc(-c3cccnc3)nc12,–
N#Cc1cccc(CN2CCOCCNC(=O)CC2)c1,–
COc1ccc(C(=O)Nc2cc(NC(=O)c3ccco3)ccc2OC)cc1Cl,–
CC(Cc1ccncc1)Nc1nccc(-c2cnn(-c3ccccc3F)c2)n1 (stereo not given),5µM
CC(C)(C)C(=O)Nc1nc2c(s1)C[C@@H]1[C@](C)(CO)[C@H](O)CC[C@@]1(C)[C@@H]2CC(=O)Nc1cccc(O)c1,8.9µM
COC(=O)c1scc(-c2ccc(C)cc2)c1S(=O)(=O)N1CCN(c2ccccc2)CC1,–
